Experimental data: PubChem BioAssay AID1159580 (chemical genetic matrix, 2015)
Several values for one entry are separate records, joined by “and”; a condition that tells them apart may be missing. Identical values can stand only once. In all, about 5,500 compounds went through this assay and about 2,000 (36%) were called active. Another 18% or so got no clear call; they are omitted. Rule as the data show it: active = normalized growth mostly below about 0.91 (no sharp cut-off); inconclusive = no clear call, values can overlap the other calls; inactive = mostly above about 0.92. The list shows a part of the results.

Test: chemical genetic growth profiling, strain panel (AID 1159580);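 also: tested at 20 µM; growth read once vehicle control cultures reached saturation at 30 °C; 1 = growth at the plate median or of vehicle wells; lower values mean less growth of the strain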
Conditions: S. cerevisiae deletion strains, growth OD
[1] = locus YMR307W, strain GAS1, stronger effect = lower value
[2] = locus YNL322C, strain KRE1, stronger effect = lower value
[3] = locus YPL055C, strain LGE1, stronger effect = lower value

Measured: normalized growth

CCCN1CCc2cc(O)cc3c2[C@H]1Cc1ccc(O)c(O)c1-3
inactive: locus YAL040C, strain CLN3, stronger effect = lower value 1.03 | locus YDR363W, strain ESC2, stronger effect = lower value 0.922 | locus YER002W, strain NOP16, stronger effect = lower value 1.01 | locus YNL175C, strain NOP13, stronger effect = lower value 1.01 | locus YNL197C, strain WHI3, stronger effect = lower value 0.983 | locus YNL224C, strain SQS1, stronger effect = lower value 1.01 | locus YOR083W, strain WHI5 (second series), stronger effect = lower value 0.926
active: locus YCL061C, strain MRC1 (second series), stronger effect = lower value 0.779 | [1] 0.771 | [2] 0.654 | [3] 0.553

COc1cc2c(cc1O)CC1c3c(cc(O)c(OC)c3-2)CCN1C (stereo not given)
inactive: locus YAL021C, strain ccr4, stronger effect = lower value 1.02 | locus YAL026C, strain drs2, stronger effect = lower value 1.03 | locus YAL030W, strain snc1, stronger effect = lower value 1.01 | locus YBL061C, strain skt5, stronger effect = lower value 1.02 | locus YBR009C, strain hhf1, stronger effect = lower value 1.03 | locus YBR021W, strain FUR4, stronger effect = lower value 0.993 | locus YBR023C, strain chs3, stronger effect = lower value 1.02 | locus YBR171W, strain sec66, stronger effect = lower value 1.01 | locus YBR229C, strain ROT2, stronger effect = lower value 0.999 | locus YBR231C, strain swc5, stronger effect = lower value 1.01 | locus YBR279W, strain paf1, stronger effect = lower value 1.01 | locus YCL011C, strain gbp2, stronger effect = lower value 1.02 | locus YCL016C, strain dcc1, stronger effect = lower value 1 | locus YCL029C, strain bik1, stronger effect = lower value 0.994 | locus YCL061C, strain MRC1, stronger effect = lower value 1.01 | locus YCL069W, strain vba3, stronger effect = lower value 1.01 | locus YCR088W, strain abp1, stronger effect = lower value 1.01 | locus YDL005C, strain med2, stronger effect = lower value 1.03 | locus YDL035C, strain GPR1, stronger effect = lower value 1 | locus YDL040C, strain nat1, stronger effect = lower value 1.01 | locus YDL074C, strain BRE1, stronger effect = lower value 1 | locus YDL101C, strain DUN1, stronger effect = lower value 0.996 | locus YDL185W, strain tfp1, stronger effect = lower value 0.991 | locus YDL192W, strain arf1, stronger effect = lower value 0.996 | locus YDR001C, strain nth1, stronger effect = lower value 1.01 | locus YDR069C, strain doa4, stronger effect = lower value 1.04 | locus YDR101C, strain arx1, stronger effect = lower value 0.98 | locus YDR137W, strain rgp1, stronger effect = lower value 1.04 | locus YDR159W, strain sac3, stronger effect = lower value 1.04 | locus YDR162C, strain NBP2, stronger effect = lower value 1 | locus YDR195W, strain ref2 0.999 | locus YDR297W, strain sur2, stronger effect = lower value 1.01 | locus YDR318W, strain mcm21, stronger effect = lower value 1 | locus YDR334W, strain swr1, stronger effect = lower value 1.01 | locus YDR335W, strain msn5, stronger effect = lower value 1.01 | locus YDR388W, stronger effect = lower value 0.996 | locus YDR392W, strain spt3, stronger effect = lower value 0.95 | locus YDR502C, strain sam2, stronger effect = lower value 0.993 | locus YEL003W, strain gim4, stronger effect = lower value 1.02 | locus YEL037C, strain rad23, stronger effect = lower value 1.01 | locus YEL061C, strain CIN8 (second series), stronger effect = lower value 1.01 | locus YEL061C, strain CIN8, stronger effect = lower value 0.998 | locus YER015W, strain faa2, stronger effect = lower value 1.01 | locus YER016W, strain bim1, stronger effect = lower value 1.02 | locus YER110C, stronger effect = lower value 0.997 | locus YER111C, strain swi4, stronger effect = lower value 1.01 | locus YER155C, strain BEM2 (second series), stronger effect = lower value 1.03 | locus YER155C, strain BEM2, stronger effect = lower value 1 | locus YER167W, strain BCK2, stronger effect = lower value 1 | locus YFR010W, strain ubp6, stronger effect = lower value 1.02 | locus YGL078C, strain dbp3, stronger effect = lower value 0.997 | locus YGL086W, strain mad1, stronger effect = lower value 0.978 | locus YGL167C, strain pmr1, stronger effect = lower value 1 | locus YGL173C, strain kem1, stronger effect = lower value 1.02 | locus YGL227W, strain vid30, stronger effect = lower value 1.02 | locus YGL240W, strain doc1, stronger effect = lower value 1.01 | locus YGL248W, strain PDE1, stronger effect = lower value 1.01 | locus YGL253W, strain hxk2, stronger effect = lower value 1 | locus YGR135W, strain pre9, stronger effect = lower value 0.986 | locus YGR252W, strain gcn5, stronger effect = lower value 0.917 | locus YHR013C, strain ard1, stronger effect = lower value 1 | locus YHR027C, strain rpn1, stronger effect = lower value 1.02 | locus YHR030C, strain SLT2, stronger effect = lower value 1.01 and 0.986 | locus YHR079C, strain IRE1 (second series), stronger effect = lower value 0.993 | locus YHR079C, strain IRE1, stronger effect = lower value 1.01 | locus YHR094C, strain hxt1, stronger effect = lower value 1 | locus YHR129C, strain ARP1, stronger effect = lower value 0.994 | locus YHR142W, strain chs7, stronger effect = lower value 0.996 | locus YHR200W, strain rpn10, stronger effect = lower value 0.988 | locus YIL066C, strain RNR3, stronger effect = lower value 1.01 | locus YIL073C, strain SPO22, stronger effect = lower value 1.03 | locus YIL125W, strain kgd1, stronger effect = lower value 0.986 | locus YIR030C, strain dcg1, stronger effect = lower value 0.992 | locus YJL092W, strain hpr5, stronger effect = lower value 1.01 | locus YJL095W, strain BCK1 (second series), stronger effect = lower value 0.988 | locus YJL095W, strain BCK1, stronger effect = lower value 1.01 and 0.996 | locus YJL115W, strain asf1, stronger effect = lower value 1.02 | locus YJL129C, strain trk1, stronger effect = lower value 1.02 | locus YJL134W, strain LCB3, stronger effect = lower value 1.01 | locus YJL154C, strain vps35, stronger effect = lower value 1.01 | locus YJL164C, strain tpk1, stronger effect = lower value 1.01 | locus YJL166W, strain qcr8, stronger effect = lower value 1.01 | locus YJL168C, strain set2, stronger effect = lower value 0.988 | locus YJL187C, strain SWE1 (second series), stronger effect = lower value 0.998 | locus YJL187C, strain SWE1, stronger effect = lower value 1 | locus YJR043C, strain POL32, stronger effect = lower value 0.987 | locus YJR066W, strain TOR1, stronger effect = lower value 0.946 | locus YJR075W, strain HOC1, stronger effect = lower value 1.01 | locus YKL009W, strain mrt4, stronger effect = lower value 1 | locus YKL068W, stronger effect = lower value 1.01 | locus YKL085W, strain MDH1 (second series), stronger effect = lower value 0.994 | locus YKL085W, strain MDH1, stronger effect = lower value 0.994 | locus YKL160W, strain elf1, stronger effect = lower value 1.01 | locus YKR001C, strain vps1, stronger effect = lower value 1.01 | locus YKR026C, strain gcn3, stronger effect = lower value 0.983 | locus YKR091W, strain srl3, stronger effect = lower value 1.01 | locus YLL001W, strain dnm1, stronger effect = lower value 1 | locus YLL026W, stronger effect = lower value 1.02 | locus YLL041C, strain sdh2, stronger effect = lower value 1.01 | locus YLR027C, strain aat2, stronger effect = lower value 1.01 | locus YLR039C, strain RIC1, stronger effect = lower value 1.01 | locus YLR058C, strain SHM2, stronger effect = lower value 1.01 | locus YLR102C, strain apc9, stronger effect = lower value 0.998 | locus YLR113W, strain HOG1, stronger effect = lower value 0.994 | locus YLR221C, strain rsa3, stronger effect = lower value 1.01 | locus YLR258W, strain gsy2, stronger effect = lower value 1.02 | locus YLR262C, strain YPT6 (second series), stronger effect = lower value 1.03 | locus YLR262C, strain YPT6, stronger effect = lower value 1.01 | locus YLR268W, strain sec22, stronger effect = lower value 0.976 | locus YLR320W, strain mms22, stronger effect = lower value 1.02 | locus YLR330W, strain CHS5, stronger effect = lower value 1.01 | locus YLR342W, strain FKS1 (second series), stronger effect = lower value 0.998 | locus YLR342W, strain FKS1, stronger effect = lower value 1 | locus YLR357W, strain rsc2, stronger effect = lower value 1.04 | locus YLR370C, strain arc18, stronger effect = lower value 1.03 | locus YLR371W, strain rom2, stronger effect = lower value 0.996 | locus YLR384C, strain iki3, stronger effect = lower value 1.02 | locus YLR418C, strain cdc73, stronger effect = lower value 0.98 | locus YML016C, strain PPZ1, stronger effect = lower value 1 | locus YML032C, strain rad52, stronger effect = lower value 1 | locus YML120C, strain ndi1, stronger effect = lower value 1.01 | locus YML124C, strain tub3, stronger effect = lower value 0.992 | locus YMR058W, strain fet3, stronger effect = lower value 1.01 | locus YMR078C, strain ctf18, stronger effect = lower value 1 | locus YMR125W, strain sto1, stronger effect = lower value 1.03 | locus YMR129W, stronger effect = lower value 1.03 | locus YMR205C, strain PFK2, stronger effect = lower value 1.05 | locus YMR223W, strain ubp8, stronger effect = lower value 0.986 | locus YMR231W, strain pep5, stronger effect = lower value 1.01 | locus YMR263W, strain SAP30, stronger effect = lower value 1 | [1] 0.997 | locus YNL067W, strain RPL9B, stronger effect = lower value 0.998 | locus YNL071W, strain lat1, stronger effect = lower value 1.02 | locus YNL183C, strain NPR1, stronger effect = lower value 0.951 | locus YNL209W, strain ssb2, stronger effect = lower value 1.01 | locus YNL233W, strain BNI4, stronger effect = lower value 0.992 | locus YNL248C, strain rpa49, stronger effect = lower value 1 | locus YNL250W, strain rad50, stronger effect = lower value 1 | locus YNL271C, strain bni1, stronger effect = lower value 0.992 | locus YNL298W, strain CLA4, stronger effect = lower value 0.995 | locus YNL307C, strain MCK1, stronger effect = lower value 0.994 | locus YNL322C, strain KRE1 (second series), stronger effect = lower value 1.01 | [2] 1 | locus YNR049C, strain mso1, stronger effect = lower value 1.01 | locus YNR052C, strain pop2, stronger effect = lower value 1.01 | locus YOL012C, strain htz1 0.764 | locus YOL147C, strain pex11, stronger effect = lower value 0.998 | locus YOR001W, strain rrp6, stronger effect = lower value 1.01 | locus YOR061W, strain CKA2, stronger effect = lower value 1.01 | locus YOR069W, strain VPS5, stronger effect = lower value 1 | locus YOR070C, strain gyp1, stronger effect = lower value 1.02 | locus YOR080W, strain dia2, stronger effect = lower value 1.01 | locus YOR083W, strain WHI5, stronger effect = lower value 0.997 | locus YOR106W, strain vam3, stronger effect = lower value 1.03 | locus YOR136W, strain idh2, stronger effect = lower value 0.99 | locus YOR144C, strain elg1, stronger effect = lower value 0.993 | locus YOR184W, strain ser1, stronger effect = lower value 0.992 | locus YOR231W, strain MKK1, stronger effect = lower value 1 | locus YOR265W, strain rbl2, stronger effect = lower value 1 | locus YOR270C, strain vph1, stronger effect = lower value 1.06 | locus YOR290C, strain snf2, stronger effect = lower value 0.999 | locus YOR316C, strain cot1, stronger effect = lower value 1 | locus YPL051W, strain arl3, stronger effect = lower value 0.994 | [3] 0.988 | locus YPL078C, strain atp4, stronger effect = lower value 1.01 | locus YPL106C, strain sse1, stronger effect = lower value 1.04 | locus YPL240C, strain hsp82, stronger effect = lower value 1.01 | locus YPL241C, strain CIN2, stronger effect = lower value 1 | locus YPL256C, strain CLN2, stronger effect = lower value 0.961 | locus YPR119W, strain clb2, stronger effect = lower value 0.998 | locus YPR141C, strain kar3, stronger effect = lower value 0.985 | locus YPR163C, strain tif3, stronger effect = lower value 0.996 | locus YPR167C, strain met16, stronger effect = lower value 1 | strain wtn01, stronger effect = lower value 0.97
